Reference: PubChem BioAssay

Key:
[1] = system: Botulinum neurotoxin type F light chain protease (Clostridium botulinum); assay: Clostridium botulinum type F light chain protease inhibitors, microsphere substrate cleavage, validation (AID 588459); details: multiplex microsphere protease substrate cleavage assay, flow cytometry; at 10 µM; active compounds read high
[2] = target: Botulinum neurotoxin type A (Clostridium botulinum) (UniProt P0DPI0); assay: BoNT/A light chain protease inhibitors, biochemical, multiplex microsphere flow cytometry, validation set (AID 588460); details: at 10 µM, active compounds read high
[3] = target: Lethal factor (Bacillus anthracis) (UniProt P15917); assay: Bacillus anthracis lethal factor inhibition, microsphere flow cytometry protease assay, validation at 10 µM (AID 588461); details: multiplex microsphere protease cleavage assay, active compounds read high

Measured: inhibition

Lethal factor (Bacillus anthracis), sequence (P15917 whole entry, looked up): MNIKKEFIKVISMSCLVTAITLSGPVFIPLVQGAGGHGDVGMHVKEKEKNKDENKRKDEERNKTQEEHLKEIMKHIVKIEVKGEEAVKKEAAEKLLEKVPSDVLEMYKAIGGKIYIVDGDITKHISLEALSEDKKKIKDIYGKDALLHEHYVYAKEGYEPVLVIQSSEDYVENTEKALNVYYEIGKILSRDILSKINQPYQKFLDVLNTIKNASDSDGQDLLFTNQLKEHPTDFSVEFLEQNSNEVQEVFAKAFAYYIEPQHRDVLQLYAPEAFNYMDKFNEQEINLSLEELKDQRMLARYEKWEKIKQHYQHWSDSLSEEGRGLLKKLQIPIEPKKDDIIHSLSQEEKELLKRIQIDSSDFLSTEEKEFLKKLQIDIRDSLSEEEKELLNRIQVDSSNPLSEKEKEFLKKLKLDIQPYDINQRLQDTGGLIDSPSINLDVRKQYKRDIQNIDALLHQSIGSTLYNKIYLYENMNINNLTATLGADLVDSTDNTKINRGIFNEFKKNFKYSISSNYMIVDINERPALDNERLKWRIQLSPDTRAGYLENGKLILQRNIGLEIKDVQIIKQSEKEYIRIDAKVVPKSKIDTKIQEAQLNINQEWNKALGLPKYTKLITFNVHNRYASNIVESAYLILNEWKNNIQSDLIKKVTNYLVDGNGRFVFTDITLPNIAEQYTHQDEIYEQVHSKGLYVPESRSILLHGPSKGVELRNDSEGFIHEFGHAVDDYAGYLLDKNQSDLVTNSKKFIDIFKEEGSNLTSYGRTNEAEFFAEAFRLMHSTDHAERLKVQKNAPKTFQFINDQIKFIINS
Botulinum neurotoxin type A (Clostridium botulinum), sequence (P0DPI0 whole entry, looked up): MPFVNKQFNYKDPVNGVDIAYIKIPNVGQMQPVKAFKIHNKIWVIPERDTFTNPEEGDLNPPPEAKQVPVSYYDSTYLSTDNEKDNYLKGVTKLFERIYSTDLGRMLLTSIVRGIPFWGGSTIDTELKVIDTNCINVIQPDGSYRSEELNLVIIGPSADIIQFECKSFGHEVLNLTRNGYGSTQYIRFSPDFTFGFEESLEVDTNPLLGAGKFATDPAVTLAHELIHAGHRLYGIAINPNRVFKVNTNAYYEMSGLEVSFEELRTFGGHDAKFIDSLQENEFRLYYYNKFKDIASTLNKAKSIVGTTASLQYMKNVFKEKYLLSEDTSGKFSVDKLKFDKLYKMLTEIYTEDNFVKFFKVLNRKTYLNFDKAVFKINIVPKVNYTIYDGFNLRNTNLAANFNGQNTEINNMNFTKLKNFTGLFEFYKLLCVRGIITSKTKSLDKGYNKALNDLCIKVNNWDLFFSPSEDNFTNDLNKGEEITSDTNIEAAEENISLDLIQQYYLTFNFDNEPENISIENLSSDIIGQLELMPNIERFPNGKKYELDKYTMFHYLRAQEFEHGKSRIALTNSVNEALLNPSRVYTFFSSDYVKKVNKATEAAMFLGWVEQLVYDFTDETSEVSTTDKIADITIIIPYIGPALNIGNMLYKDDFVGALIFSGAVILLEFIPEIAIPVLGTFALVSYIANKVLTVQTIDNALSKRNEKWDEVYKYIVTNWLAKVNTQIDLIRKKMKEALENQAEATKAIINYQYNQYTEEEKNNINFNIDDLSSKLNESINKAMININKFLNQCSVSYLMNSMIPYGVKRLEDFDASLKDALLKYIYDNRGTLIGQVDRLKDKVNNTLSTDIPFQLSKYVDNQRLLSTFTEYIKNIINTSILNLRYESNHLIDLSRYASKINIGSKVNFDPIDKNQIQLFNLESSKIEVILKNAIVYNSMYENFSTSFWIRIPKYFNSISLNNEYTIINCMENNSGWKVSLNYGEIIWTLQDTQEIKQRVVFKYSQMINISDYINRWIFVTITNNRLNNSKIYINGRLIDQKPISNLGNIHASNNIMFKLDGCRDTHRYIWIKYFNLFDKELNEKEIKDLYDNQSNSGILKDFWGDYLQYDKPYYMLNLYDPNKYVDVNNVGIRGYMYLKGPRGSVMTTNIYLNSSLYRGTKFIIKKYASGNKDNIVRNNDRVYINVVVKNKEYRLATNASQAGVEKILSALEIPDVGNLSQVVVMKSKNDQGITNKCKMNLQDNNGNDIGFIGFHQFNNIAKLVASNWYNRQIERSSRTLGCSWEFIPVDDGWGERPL

COc1ccc2c(c1OC)C(C1c3c(cc4c(c3OC)OCO4)CCN1C)OC2=O (configuration not stated)
inactive: [1] 1.6% | [2] -0.7% | [3] 3.5%

COc1cc(NC(=S)NC(=O)c2cccs2)ccc1NC(=O)C(C)C
inactive: [1] -2.2% | [2] 0.1% | [3] -4%

COc1cc(C2Nc3ccccc3NC3=C2C(=O)CC(c2ccc(OC)c(OC)c2)C3)ccc1O (configuration not stated)
inactive: [1] -5.5% | [2] -0.9% | [3] 0%

COc1cc(NC(=S)NN2CCN(C)CC2)cc(OC)c1OC
inactive: [1] 5.5% | [2] -0.6% | [3] -5.6%

Cc1onc(-c2c(Cl)cccc2Cl)c1C(=O)NC1C(=O)N2C1SC(C)(C)C2C(=O)O (configuration not stated)
inactive: [1] 1.2% | [2] 0.2% | [3] 2.3%

COc1ccccc1/C=C/C(=O)c1c2c(c(C)[nH]c1=O)CCCC2
inactive: [1] -1.3% | [2] 0.5% | [3] -5.8%

Cc1ccc2c(c1)c1c(n2C)C(=O)CCC1
inactive: [1] -1.5% | [2] -1% | [3] 3.3%

CCOc1ncnc2c1[nH]c1ccccc12
inactive: [1] 5.6% | [2] 0.5% | [3] -0.4%

O=C(O)CCCCCCCC(=O)O
inactive: [1] 1.1% | [2] -0.8% | [3] -1.4%

CC(C)c1ccc(NC(=O)CNS(=O)(=O)c2ccc(F)cc2)cc1
inactive: [1] 1.6% | [2] -0.9% | [3] 2.8%

COc1ccc(NC(=O)C2CCCN2C(=O)OC(C)(C)C)cc1 (configuration not stated)
inactive: [1] 4.1% | [2] 0.9% | [3] -2.4%

Cc1ccc(OCc2nc(-c3cccnc3)no2)cc1C
inactive: [1] -0.8% | [2] 0.4% | [3] -6.5%

COc1ccc(O)c(N)c1
inactive: [1] -8.6% | [2] -3.6% | [3] -19.6%

COc1ccc(OC(C)C(=O)Nc2ccccc2F)cc1 (configuration not stated)
inactive: [1] 0.8% | [2] -0.2% | [3] 1.9%

O=C(Nc1ccc(C(=O)NC2CCCCC2)cc1)c1cccnc1
inactive: [1] 0.1% | [2] -1.5% | [3] -12.6%

COc1ccccc1N1C(=O)C2CC(C)=C(C)CC2C1=O (configuration not stated)
inactive: [1] -2.6% | [2] -0.4% | [3] 3.9%

CC1(C)CC(C(CC(=O)O)c2ccccc2)CCO1 (configuration not stated)
inactive: [1] 0.4% | [2] -0.2% | [3] -7.8%

COc1cc(C(=O)OCCn2c(=O)c3c(ncn3CCN(C)C)n(C)c2=O)cc(OC)c1OC
inactive: [1] 5.1% | [2] 2.5% | [3] -3.1%

COc1cc(OC)c2c(C)c(Cl)c(=O)oc2c1
inactive: [1] 1.9% | [2] -0.8% | [3] -3.3%

CCCCC(=O)O[C@]1(C(=O)CO)CC[C@H]2[C@@H]3CCC4=CC(=O)CC[C@]4(C)[C@H]3[C@@H](O)C[C@@]21C
inactive: [1] -3.5% | [2] -0.5% | [3] -2.1%

COc1ccc(/C=C(/C#N)c2cccnc2)cc1OC
inactive: [1] -0.3% | [2] 1% | [3] -7.4%

CC1=NS(=O)(=O)c2cc(Cl)ccc2N1
inactive: [1] 1.4% | [2] -0.3% | [3] -1.8%

COc1ccc2oc(=O)c(C(=O)Nc3ccccc3-c3ccccc3)cc2c1
inactive: [1] 3.1% | [2] 0.3% | [3] -1.6%

O=c1oc2c(CN3CCCCC3)c(O)ccc2c2c1CCCCC2
inactive: [1] 4.3% | [2] 0.5% | [3] 1.1%

CC(C)NNC(=O)c1ccncc1
inactive: [1] 1.2% | [2] 1.3% | [3] -7.1%

Cc1cc(O)c(C(C)C)cc1C1(c2cc(C(C)C)c(O)cc2C)OC(=O)c2ccccc21
inactive: [1] -0.9% | [2] -0.3% | [3] -8.1%

O=C(CCCN1CC=C(n2c(=O)[nH]c3ccccc32)CC1)c1ccc(F)cc1
inactive: [1] -1.3% | [2] -1% | [3] -5.4%

Cc1c(OCC(=O)NC(Cc2c[nH]c3ccc(O)cc23)C(=O)O)ccc2c3c(c(=O)oc12)CCC3 (configuration not stated)
inactive: [1] 3.2% | [2] -1.1% | [3] 3.7%

Cc1cc(C)cc(Nc2nc3c([nH]2)c(=O)n(C)c(=O)n3C)c1
inactive: [1] -0.8% | [2] 0.5% | [3] 4.9%
